# Source: PubChem BioAssay (NCI)
# About 83,000 compounds went through this panel and 20% of them were active in at least one assay; those are over-represented in the sample as a whole.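 Results are percent growth after 48 hours of single-concentration exposure. 100 means growth as in untreated cells, lower positive values show inhibition; negative values down to -100 show cell death.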 A number with no mark means an inactive call. Calls of active or inactive are those of the source. Rule for the calls: active = growth percent below 10; inactive = the rest.
# How the values were obtained:
# Test in all cases: NCI-60 one-dose screen, 48 h (100 = growth as untreated, 0 = no growth, -100 = all killed)
# SR leukemia = conditions: 10 µM unless noted
# RPMI-8226 leukemia = conditions: 10 µM
# OVCAR-8 ovarian = conditions: 10 µM unless noted
# OVCAR-5 ovarian = conditions: 10 µM unless noted
# OVCAR-4 ovarian = conditions: 10 µM unless noted
# SK-OV-3 ovarian = conditions: 10 µM
# IGROV1 ovarian = conditions: 10 µM unless noted
# OVCAR-3 ovarian = conditions: 10 µM unless noted
# HS 578T breast = conditions: 10 µM unless noted
# NCI/ADR-RES ovarian = conditions: 10 µM unless noted
# T-47D breast = conditions: 10 µM
# BT-549 breast = conditions: 10 µM unless noted
# MDA-MB-435 melanoma = conditions: 10 µM unless noted
# SW-620 colon = conditions: 10 µM unless noted
# MCF7 breast = conditions: 10 µM unless noted
# HCT-116 colon = conditions: 10 µM unless noted
# HCC-2998 colon = conditions: 10 µM unless noted
# KM12 colon = conditions: 10 µM unless noted
Compound,growth (SR leukemia),growth (RPMI-8226 leukemia) [%],growth (OVCAR-8 ovarian) [%],growth (OVCAR-5 ovarian) [%],growth (OVCAR-4 ovarian) [%],growth (SK-OV-3 ovarian) [%],growth (IGROV1 ovarian) [%],growth (OVCAR-3 ovarian),growth (HS 578T breast) [%],growth (NCI/ADR-RES ovarian) [%],growth (T-47D breast) [%],growth (BT-549 breast) [%],growth (MDA-MB-435 melanoma),growth (SW-620 colon) [%],growth (MCF7 breast) [%],growth (HCT-116 colon) [%],growth (HCC-2998 colon) [%],growth (KM12 colon) [%]
Cc1ccc(N=c2nc3sc4c(C)ccc(C)c4n3c(N)c2C#N)cc1,111%,85.1,104,104,88.9,96.3,95.1,106%,104,106,90.8,97.2,110%,105,88.3,94.4,110,97.7
N#C[S-].[Au+].c1ccc(CN2[CH-]N(Cc3ccccc3)C(c3ccccc3)=C2c2ccccc2)cc1,-8.44% (active),,,,,,,,,,,,,,,,,
COc1cc(/C=C2\C(=O)Nc3ccccc32)cc(OC)c1O,-10.3% (active),46.6,78.5,112,89.1,93.5,70.2,46.9%,18.4,19.1,49.6,74.8,-25.3% (active),31.5,30.8,46.4,78.8,32.2
Brc1ccccc1Nc1ccc2nnc(-c3ccncc3)n2n1,61.7%,91.1,100,101,104,102,93.6,103%,109,99.8,80.6,107,105%,102,84.9,94.9,113,94.1
Nc1c(Br)cc(Br)cc1-c1n[nH]c(=O)[nH]c1=O,7.84% (active),99.6,105,97.2,98.5,93.4,105,113%,78.3,103,103,101,99.2%,96.9,99.8,107,111,99.8
O=C1NC(=O)C(CSc2ccccc2)(c2ccccc2)N1 (stereo unspecified),89.9%,100,99.3,107,111,101,80.4,124%,106,99.9,93.4,100,112%,106,101,102,96.4,113
COc1ccc(OC)c(C2C(C#N)=C(N)Oc3cc(O)ccc32)c1 (stereo unspecified),80%,84.5,100,97,101,97.2,105,111%,94,94.7,86.7,94.1,83.4%,101,99.3,96.3,109,94
CC(=O)OCC1O[C@@H]([S-])C(OC(C)=O)[C@H](OC(C)=O)[C@@H]1OC(C)=O.[Au+].c1ccc(CN2[CH-]N(Cc3ccccc3)C(c3ccccc3)=C2c2ccccc2)cc1,-29.1% (active),,,,,,,,,,,,,,,,,
COc1ccccc1-n1c(SCc2cc(OC)c(OC)c(OC)c2)nc2ccc(Cl)cc2c1=O,16.1%,17.4,55.3,53.3,63,59.5,47.7,0.54% (active),39.6,20.2,43.9,39.5,-34.2% (active),16.9,15.6,21.1,56.9,16.4
COc1ccc(-c2nc3sc(C)cn3c2/C=C/C(=O)c2cc(OC)c(OC)c(OC)c2)cc1,48.5%,31.5,35.7,113,47.8,66.4,67.1,41.7%,37.3,21.8,50.3,59.9,20.9%,64.3,46.7,42.1,69.3,29.3
